Inconclusive results are not listed. Where a call stands in place of a potency, no number is given. Calls of active or inactive are those of the source. Calls come from the whole dose curve; as a rule, active = well fitted inhibition curve with a large enough effect; inconclusive = small, poorly fitted or top-dose-only effect; inactive = no such curve, though single readings can be large or run the other way.

Experimental findings from PubChem BioAssay (NCATS) are described below.

In this experiment the target is Protein phosphatase 1D (Homo sapiens) (UniProt O15297). The experiment can be described thus: RapidFire Mass Spectrometry qHTS Assay for Modulators of WT P53-Induced Phosphatase 1 (WIP1) (AID 1347424). As to conditions: WIP1 dephosphorylation of phosphopeptide, RapidFire MS; series mostly up to 63 µM. In outline: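 RapidFire MS readout of dephosphorylated VEPPL-S-QETFS product, with 1 uM isotope-labelled peptide standard. Reaction: 10 nM WIP1, 2 uM phosphopeptide substrate, 5 min, room temperature, after 1 h compound preincubation; stopped with 0.5% formic acid.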
Chain of Protein phosphatase 1D (Homo sapiens) (O15297 whole entry, looked up): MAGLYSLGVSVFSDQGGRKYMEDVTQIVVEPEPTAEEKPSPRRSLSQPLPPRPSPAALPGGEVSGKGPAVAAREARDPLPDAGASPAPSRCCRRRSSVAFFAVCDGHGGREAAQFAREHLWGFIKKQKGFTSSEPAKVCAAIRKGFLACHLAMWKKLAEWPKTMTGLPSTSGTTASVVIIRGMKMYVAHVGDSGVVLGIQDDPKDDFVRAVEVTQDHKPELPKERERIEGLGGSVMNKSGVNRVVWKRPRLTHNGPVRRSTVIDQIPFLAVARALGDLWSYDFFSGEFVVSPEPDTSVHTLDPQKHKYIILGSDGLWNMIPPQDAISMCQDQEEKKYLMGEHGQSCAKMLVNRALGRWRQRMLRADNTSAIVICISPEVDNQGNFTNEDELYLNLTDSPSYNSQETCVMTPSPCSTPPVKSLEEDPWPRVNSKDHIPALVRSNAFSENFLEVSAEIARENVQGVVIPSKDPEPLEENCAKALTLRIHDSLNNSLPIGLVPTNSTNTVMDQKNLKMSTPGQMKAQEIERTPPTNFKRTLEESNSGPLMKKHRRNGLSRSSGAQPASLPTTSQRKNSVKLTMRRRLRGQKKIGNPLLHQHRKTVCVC
In general terms: In qHTS, concentration-response curves come from the screen itself.
Turning to `COC(=O)C1=C(C)NC(C)=C(C(=O)OCC(C)C)C1c1ccccc1[N+](=O)[O-]` (stereo not drawn), the Potency entry is “inactive”.

Take `COC(=O)C1=C(C)NC(C)=C(C(=O)OCC(C)=O)C1c1ccccc1[N+](=O)[O-]` (stereo not drawn): the Potency result is “inactive”.

Regarding `CN(C)c1ccc(C(=C2C=CC(=[N+](C)C)C=C2)c2ccccc2)cc1`, the Potency entry is “inactive”.

Take `O=c1[nH]c2ccccc2n1CCCN1CCN(C(c2ccccc2)c2ccccc2)CC1`: the Potency entry is “inactive”.

With `CCCSc1ccc2nc(NC(=O)OC)[nH]c2c1`, the Potency result was “inactive”.

On to `CN(C)c1ccc(N=NS(=O)(=O)O)cc1`, for which the Potency result was “inactive”.

Take `O=c1cc(-c2ccccc2)oc2ccccc12`: the Potency result was “inactive”.

With `[O-][n+]1ccccc1SSc1cccc[n+]1[O-]`, the Potency result was “inactive”.

`Cc1c(Nc2ncccc2C(=O)O)cccc1C(F)(F)F`: the Potency result is “inactive”.

Regarding `COC(=O)Nc1nc2ccc(C(=O)C3CC3)cc2[nH]1`, the Potency entry is “inactive”.

Turning to `CCCCC1C(=O)N(c2ccccc2)N(c2ccc(O)cc2)C1=O` (stereo not drawn), the Potency result was “inactive”.

As for `S=c1[nH]c2ccccc2s1`, the Potency entry is “inactive”.

On to `Cc1[nH]cnc1CN1CCc2c(c3ccccc3n2C)C1=O`, for which the Potency result is “inactive”.
